Our source for the RUNX1 binding intensity values is the supplement of paper PMC10681739.
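Note: Full-length recombinant human RUNX1 bound to double-stranded 36-bp genomic probes on a high-density microarray, scored as Alexa488 fluorescence per spot via anti-RUNX1 antibody, median of four replicate spots.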

Sequence of RUNX1 (Q01196 whole entry): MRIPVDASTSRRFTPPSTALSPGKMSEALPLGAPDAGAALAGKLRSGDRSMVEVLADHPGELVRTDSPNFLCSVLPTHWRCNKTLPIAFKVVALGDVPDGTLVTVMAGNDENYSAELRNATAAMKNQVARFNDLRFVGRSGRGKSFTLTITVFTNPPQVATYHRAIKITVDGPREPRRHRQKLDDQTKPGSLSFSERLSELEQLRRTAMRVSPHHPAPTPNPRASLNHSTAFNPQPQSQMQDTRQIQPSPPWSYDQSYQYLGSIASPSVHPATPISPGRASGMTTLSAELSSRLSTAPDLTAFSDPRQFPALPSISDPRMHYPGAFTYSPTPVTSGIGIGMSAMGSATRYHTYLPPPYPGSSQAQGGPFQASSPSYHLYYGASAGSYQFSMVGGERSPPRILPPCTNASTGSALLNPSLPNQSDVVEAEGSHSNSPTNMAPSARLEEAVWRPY

The experiment concerns the target RUNX1 (UniProt Q01196). Description: RUNX1 binding intensity (PBM fluorescence), RUNX1 alone (arbitrary fluorescence units); higher = stronger binding. The note with it: RUNX1 concentration 2 nM; ETS1 concentration 0 nM. How it is done:
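Cooperative gcPBM on 36-bp genomic probes with neighbouring ETS1 and RUNX1 sites. Recombinant human RUNX1 (2 nM) was incubated alone or with ETS1 (25 nM) and detected with anti-RUNX1 antibody plus Alexa488 secondary. Values are medians over 4 replicate spots; the RUNX1+ETS1 data were normalised to the RUNX1-only data. The probes sit in constant array flanks that are not printed.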
Regarding GCGAAAAACGCGGAAATGCGGTGGCGGCGGCCCGCT, the RUNX1 binding intensity worked out at 721.
The value for GCAGCCCAGCTTCCTGCAGACCAAAACCACAAGCAG was 1390.
In turn, GCCGGGCACCCCGGAAGACCGCTGGGAACCGGCTTT yielded an RUNX1 binding intensity of 656.
To TGGCAGCGGGTGCGGAAACCACAGGCCTCCAGGCTT belongs 1480; to CCACCCTCCGTCCGGCCGCGACCGCGAGGAGGAAGA, 841.
To TTTCAAAACCCGGAAATGACCGCCAGGCTGGCATCA belongs 859.
In the case of GCCAGCGGGGCTTCCGGCCCCGCAGGCAGAAGTCGA, the RUNX1 binding intensity was determined as 646.
To CGGCAGGGAAGCAGGAAACCGCGAGTGGAGAAAGGG belongs 1160; to AGGCTTCCGGCCACGCCCCCTTCCCGCGGTTGCTAG, 748.
To AAGAGGAAATAAATACCAGAGTGAACCCACAAACCT belongs 892; to CCTGTTTCCTGCCATCTGCCCTTCCTTTGTGGTCAA, 3310.
For the sequence AGCTTGCGCAGGAAGTCTGCGGCAGGAGGGCGTCCT, the RUNX1 binding intensity came out at 687.
To CTGCTGACCAAAACAGGATGTGGTCTACACAAAGTG belongs 800.
The value for CTGCGTTTCCTCTGAGTTTTGCATGTTGAGGTTGGA was 877; that for TTCTTCACTTCCTTCTCTCCGTGGTTTCGCCATTAG was 2260.
The value for GCGATCGGAGCGGAAGTGGAGCTACCGCCACCGCCG was 819.
TGCCCTGACTTCCTGGTCCTGTGGTCAAGGATGGGG yielded an RUNX1 binding intensity of 889.
As to AAACCCTGAGTAATCGGAAGTGGTTAGGAGTGAGAG, the RUNX1 binding intensity turned out to be 816.
To CAGCCGACTTCCGGGGTGGGGCTTGCTGCCGCAGAG belongs 774; to CGATTCCGGAGACAGGCCCCACCGTGCGGTAAACTG, 835.
The value for ACAGATACAGCCTCAGGAAGTGGTTTTGTATCTCTG was 682.
